This note sets out measurements from PubChem BioAssay (NCI).

Holding throughout (experiment): NCI-60 one-dose screen, 48 h (100 = growth as untreated, 0 = no growth, -100 = all killed)
Holding throughout (conditions): 10 µM unless noted

Assay [1] deals with RPMI-8226 leukemia.
Assay [2] deals with OVCAR-8 ovarian.
Assay [3] has as its system OVCAR-5 ovarian.
The test system of assay [4] is OVCAR-4 ovarian.
For assay [5], the system named is SK-OV-3 ovarian.
Assay [6] concerns IGROV1 ovarian.
Assay [7] deals with OVCAR-3 ovarian.
Assay [8] deals with HS 578T breast.
The test system of assay [9] is NCI/ADR-RES ovarian.
The subject of assay [10] is T-47D breast.

This is part of a sample that, as a whole, favours compounds with a hit. Of some 83,000 tested, about 20% had one in any assay.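 A percent growth of 40 corresponds to 60% growth inhibition; 0 means no net growth; -100 means all cells died. Active threshold: below 10.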 Unmarked numbers belong to inactive results. Calls of active or inactive are those of the source.

As to `O=C(CCc1nnco1)c1nc2ccc([N+](=O)[O-])cc2[nH]1`, the growth in assay [1] is 129%; in [2], 105%; in assay [3] it was 108%; in assay [4] it was 105%; in assay [5], 107%; in assay [6], 97.6%. Besides, the growth in assay [7] was 105%; in [8], 102%; in assay [9] it was 104%; in assay [10], 101%.

On to `COC(=O)/C=C1\SC(=Nc2ccc(F)cc2)N(CCc2c[nH]c3ccccc23)C1=O`, for which the growth in assay [1] is 93.8%; in assay [2], 87.5%; in [3] it was 110%; in [4] it was 106%; in assay [5], 102%; in assay [6], 98.5%. Further, the growth is 104% in assay [7], 108% in assay [8], 95.8% in [9] and 91.3% in [10].

Turning to `CNS(=O)(=O)c1cccc(-c2ccc3c4c(n(C)c(=O)c3c2)-c2ccccc2C4=O)c1`, the growth was 30.5% in [1]; 43.9% in assay [2]; 95.2% in assay [3]; 92.1% in assay [4]; 71.8% in assay [5]; 60.8% in assay [6]. The growth is 82.6% in assay [7], 94.5% in assay [8], 70.7% in assay [9] and 47% in assay [10].

As to `CCOC(=O)c1cnn(-c2nc(-c3ccc(F)cc3)c(C#N)c(N3CCOCC3)n2)c1N`, the growth in [1] was 103%; in assay [2], 100%; in assay [3], 95%; in assay [4] it was 101%; in [5], 101%; in [6], 102%. Also, the growth in assay [7] was 113%; in [8], 103%; in [9] it was 96.7%; in assay [10], 83.9%.

`COc1ccc(C2CC(c3ccc(OC)cc3O)=NN2c2ccc(S(N)(=O)=O)cc2)cc1` (stereo not given): the growth in [1] was -32.6% (active); in assay [2], 43%; in assay [3], 83.7%; in [4] it was 42.3%; in assay [5], 69.2%; in [6], 13.2%. Also, the results for the growth in [7], in [8] and in assay [10] were 47.7%, 78.1% and 24.5%, respectively.

With `CCOC(=O)c1c(C)nc2c(c1N)/C(=C/c1cccs1)C(=O)N2Cc1ccccc1`, the growth in assay [1] is -21.2% (active); in assay [2] it was 70.7%; in assay [3], 119%; in assay [4], 82.3%; in [5], 96.6%; in assay [6], 48%. Also, the growth was 53.2% in [7], 93.2% in assay [8] and 43% in [10].

For `CCCCn1c2cc(OCc3cn(-c4ccc(Cl)cc4)nn3)ccc2c2ccnc(C)c21`, the growth in [1] was -34.3% (active); in assay [2], 29.7%; in assay [3] it was 39.5%; in assay [4], 18.2%; in assay [5] it was 52.9%; in assay [6] it was 39.3%. The growth is 30.1% in assay [7], 54.2% in [8] and 22.2% in assay [10].

For the compound `O=c1[nH]c2ccccc2cc1-c1nc2ccc(Cl)cc2[nH]1`, the growth is -38.5% (active) in [1]; 57.7% in assay [2]; 100% in assay [3]; 51% in assay [4]; 14% in assay [5]; 26.5% in assay [6]. Also, the results for the growth in assay [7], in assay [8] and in assay [10] were 35.5%, 46.1% and 35.1%, respectively.

`COc1ccc([C@H]2[C@@H](F)C(=O)N2c2cc(OC)c(OC)c(OC)c2)cc1F`: the growth is 15.3% in [1]; 13.7% in [2]; 43.6% in [3]; 54.9% in assay [4]; 33.4% in assay [5]; 31.9% in [6]. Also, the growth in assay [7] was -4.18% (active); in [8], 25.5%; in assay [10], 74.9%.

On to `CC(C)(C#N)c1cc(F)cc(C(=O)Nc2cc(Nc3ncccc3-c3ncnc4nc[nH]c34)ccc2F)c1`, for which the growth in [1] is 23.7%; in assay [2], 41.1%; in assay [3], 37%; in assay [4], 70.3%; in assay [5], 63.7%; in assay [6], 15.4%. Besides, the growth in [7] is 55.2%; in assay [8] it was 39.9%; in assay [10], 42.8%.

`FC(F)(F)c1ccc2c(Nc3cccc(C4CC(c5ccccc5)=NN4c4ccc(Cl)cc4)c3)ccnc2c1` (stereo not given): the growth in assay [1] was -19.5% (active); in [2], 29.8%; in assay [3], 95.5%; in [4] it was 66.6%; in assay [5], 80.9%; in [6], 20.1%. Moreover, the growth was 19.5% in assay [7], 84.8% in assay [8] and 61.9% in assay [10].

As to `C=C(C)[C@@H]1CC[C@]2(C(=O)n3ccnc3)CC[C@]3(C)[C@H](CC[C@@H]4[C@@]5(C)CCCNC(C)(C)[C@@H]5CC[C@]43C)[C@@H]12`, the growth in assay [1] is -51.3% (active); in assay [2], 62.8%; in assay [3], 74.9%; in [4], 38.3%; in assay [5], 61.9%; in assay [6], 20.4%. The growth in assay [7] was 30.9%; in [8], 47.4%; in assay [10], 11.4%.

With `C=C(C)[C@@H]1CC[C@]2(C(=O)O)CC[C@]3(C)[C@H](CC[C@@H]4[C@@]5(C)C[C@@H](CC#Cc6ccccc6)C(=O)C(C)(C)[C@@H]5CC[C@]43C)[C@@H]12`, the growth in assay [1] was 15.3%; in [2], 26.5%; in [3], 65.4%; in assay [4], 41.3%; in [5], 42.9%; in assay [6] it was 61.1%. Besides, the growth in [7] was 17.9%; in [8], 55.4%; in assay [10], 22.5%.

As for `COc1cc(-c2csc(NC(=O)Nc3ccc(Cl)cc3)n2)cc(OC)c1OC`, the growth is 8.27% (active) in assay [1]; 10.4% in assay [2]; 76.9% in assay [3]; 9.02% (active) in assay [4]; 53.5% in assay [5]; 42.6% in assay [6]. Also, the growth in assay [7] is 19.4%; in [8], 58.9%; in assay [10], -7.45% (active).
